MITF primary – MITF inhibitors, primary screen, biochemical, AlphaScreen, human; Microphthalmia-associated transcription factor (Homo sapiens), O75030; AlphaScreen MITF homodimerization, bead proximity signal; inhibition, % at 2.6 µM; 0.91% of 650,000 active; in the data active = inhibition above about 50%
TEAD-YAP block – TEAD-YAP interaction inhibition, primary screen, TEAD-YAP interaction inhibitor project, luminescence, HEK-TIYL cells | 1.4% of 640,000 active | inhibition, % at 9.12 µM | TEAD-Gal4/YAP UAS-luciferase luminescence; in the data active = inhibition above about 32%
GPR151 ag – activators of human GPR151, primary screen, cell-based, PathHunter beta-arrestin, luminescence | G-protein coupled receptor 151 (Homo sapiens), Q8TDV0 | PathHunter beta-arrestin GPR151 cells | activation, % at 11.2 µM | 1% of 650,000 active; in the data active = activation above about 4.9%
Target sequence (Q8TDV0 whole entry, looked up): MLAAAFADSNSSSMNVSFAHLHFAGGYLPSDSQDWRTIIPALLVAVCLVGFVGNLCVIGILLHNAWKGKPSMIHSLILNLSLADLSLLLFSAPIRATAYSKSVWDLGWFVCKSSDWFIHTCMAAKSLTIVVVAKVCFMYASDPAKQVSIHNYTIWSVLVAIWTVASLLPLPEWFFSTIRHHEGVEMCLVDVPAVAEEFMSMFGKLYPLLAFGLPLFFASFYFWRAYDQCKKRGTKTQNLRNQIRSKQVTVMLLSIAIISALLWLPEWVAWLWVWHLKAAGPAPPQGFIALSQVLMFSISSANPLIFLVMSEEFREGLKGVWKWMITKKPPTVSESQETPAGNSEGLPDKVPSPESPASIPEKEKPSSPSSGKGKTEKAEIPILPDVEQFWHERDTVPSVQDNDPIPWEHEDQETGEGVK
FBW7 activator – FBW7 E3 ligase activators, primary screen, biochemical, AlphaScreen, human. 0.13% of 650,000 active. AlphaScreen FBW7–phospho-cyclin E peptide binding, activator screen. normalized activity (activation), % at 26.1 µM; in the data active = normalized activity above about 1.9%;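 also: purified mutant Fbw7 with reduced substrate affinity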
MITF inh conf – MITF inhibitors, retest of hits, confirmation, biochemical, AlphaScreen, triplicate; shares compounds with MITF primary; AlphaScreen MITF homodimerization, biotin/His-MITF beads; inhibition, % at 2.6 µM; 16% of 4,700 active; AID 1259372, 2018;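 active = inhibition above a cutoff derived from the DMSO control wells, cut at about 28% in these data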;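 also: inhibitors lower the bead chemiluminescence by keeping MITF from dimerizing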
AlphaScreen DR – AlphaScreen optical interference compounds, dose response, counter-screen, biochemical, HTS; IC50, µM; AID 1259373, 2018; 6% of 480 active; AlphaScreen optical interference counterscreen, cell-free; shares compounds with MITF primary; call rule not given here
AS interf ctr – AlphaScreen optical interference compounds, counter-screen for MITF inhibitor project, biochemical, triplicate; LysRS AlphaScreen counterscreen, signal interference; inhibition, % at 2.6 µM; AID 1259376, 2018; 7.6% of 4,700 active; shares compounds with MITF primary;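 active = inhibition above a cutoff derived from the DMSO control wells, cut at about 30% in these data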
Of the large screens only hits and unclear results are named; the others gave an inactive call (follow-up assays come after a bar, where shown). The list is not random: actives were taken first. Their share in the collection is about 3.5%.

COc1cccc(CNC(=O)c2cn(Cc3ccccc3)c3cc(-c4cn[nH]c4)ccc23)c1	none
O=C1NC(=O)N(Cc2ccco2)C(=O)/C1=C\c1cn(Cc2ccccc2)c2ccccc12	none
CSc1ccc(C2C(C#N)=C(N)Oc3c2c(=O)oc2ccccc32)cc1 (configuration not stated)	none
COc1ccc(CN2CCN(Cc3ccc(Cl)cc3)CC2)cc1	MITF primary 83 | MITF inh conf inactive | AS interf ctr inactive
CC(=O)N(c1ccccc1)c1nc(C)cc(C)n1	none
COc1ccccc1CN1CCN(Cc2ccccc2F)CC1	none
CCC(C)N1CCN(Cc2cc(OC)c(OC)c(OC)c2)CC1 (configuration not stated)	MITF primary 75 | MITF inh conf inactive | AS interf ctr inactive
CC(=O)c1ccc(N2CCN(Cc3cc(F)ccc3F)CC2)cc1	MITF primary 61 | MITF inh conf inactive | AS interf ctr inactive
COc1ccc(CN2CCN(Cc3ccccc3Cl)CC2)cc1Br	MITF primary 78 | MITF inh conf inactive | AS interf ctr inactive
O=[N+]([O-])c1c(Br)ccc2c1no[n+]2[O-]	MITF primary 90 | MITF inh conf 80 | AlphaScreen DR inactive | AS interf ctr inactive
NC(=O)C1CCN(/C=C2\C(=O)NC(=O)N(Cc3ccco3)C2=O)CC1	MITF primary 58
CCN1CCN(Cc2ccc(SC)cc2)CC1	none
CCOC(=O)C1C2NC(=S)N(c3ccccc3)C1(C)Oc1c(OCC)cccc12 (configuration not stated)	none
CN(C)/N=C/c1ccc(C(O)C(Cl)(Cl)Cl)o1 (configuration not stated)	none
COc1ccc(CN2CCN(C(=O)COc3ccc(Cl)cc3)CC2)cc1	MITF primary 58 | MITF inh conf inactive | AS interf ctr inactive
O=C1NC(=O)N(Cc2ccco2)C(=O)/C1=C\c1ccco1	none
Cc1cc(Cl)ccc1-n1c(/C=C\c2ccc(F)c(F)c2)nc2ccccc2c1=O	none
CN1CCN(c2ccc(S(C)(=O)=O)cc2NC(=O)C(C)(C)C)CC1	none
CCOc1ccc(CN2CCN(C(C)CC)CC2)cc1 (configuration not stated)	MITF primary 66 | MITF inh conf inactive | AS interf ctr inactive
CC(C)N1CCN(Cc2cccc(F)c2)CC1	MITF primary 62 | MITF inh conf inactive | AS interf ctr inactive
COc1ccc(CCNCc2cc(OC)c(OC)cc2OC)cc1	MITF primary 61 | MITF inh conf inactive | AS interf ctr inactive
COc1ccc(N2CCN(Cc3ccccc3[N+](=O)[O-])CC2)cc1	MITF primary 57
COc1ccccc1CN1CCN(Cc2ccccc2OC)CC1	MITF primary 75 | MITF inh conf inactive | AS interf ctr inactive
NC1=NC(c2c[nH]c3ccccc23)C=NN1 (configuration not stated)	none
CC(C)CCN1CCN(Cc2cc(F)cc(F)c2)CC1CCO (configuration not stated)	none
CCC(C)N1CCN(Cc2ccccc2F)CC1 (configuration not stated)	MITF primary 75 | MITF inh conf inactive | AS interf ctr inactive
COc1cccc(CN2CCN(C(C)C)CC2)c1OC	MITF primary 69 | MITF inh conf inactive | AS interf ctr inactive
O=C1NC(=S)N(Cc2ccco2)C(=O)/C1=C\c1cccs1	MITF primary 82
O=[N+]([O-])c1ccccc1CN1CCN(Cc2ccccc2Br)CC1	MITF primary 58 | MITF inh conf inactive | AS interf ctr inactive
O=C(COc1ccccc1)N1CCN(Cc2ccccc2F)CC1	MITF primary 55 | MITF inh conf inactive | AS interf ctr inactive
Fc1ccc(CNCCc2c[nH]c3ccccc23)cc1	none
CN1CC=C(c2noc(CCC(=O)Nc3ccccc3Cl)n2)CC1	none
COc1ccccc1N1CCN(Cc2ccccc2C)CC1	none
CCC(C)N1CCN(Cc2cc(OC)c(O)c(OC)c2)CC1 (configuration not stated)	MITF primary 68 | MITF inh conf inactive | AS interf ctr inactive
COc1cccc(CN2CCN(Cc3ccccc3)CC2)c1OC	MITF primary 69 | MITF inh conf inactive | AS interf ctr inactive
CC(=O)OC1CC[C@@]2(C)C(CCC3C2CC[C@]2(C)C(C4=CC(=O)OC4)C(OC(C)=O)CC32O)C1 (some centres not stated)	TEAD-YAP block 100
O=C1N[C@@H](CO)C(=O)N2CCN(Cc3ccccn3)C[C@H]12	none
COc1ccc(CN2CCN(Cc3cccc(OC)c3)CC2)cc1	MITF primary 63 | MITF inh conf inactive | AS interf ctr inactive
CCC(C)N1CCN(Cc2cccc(OC)c2OC)CC1 (configuration not stated)	MITF primary 78 | MITF inh conf inactive | AS interf ctr inactive
C=CCN1C(=O)/C(=C/c2ccco2)C(=O)NC1=S	MITF primary 77
NCCCC[C@@H]1NC(=O)[C@H]2CN(Cc3ccccn3)CCN2C1=O	none
COc1cc([N+](=O)[O-])c(N)c([N+](=O)[O-])c1	none
CN(C)P(=O)(/C=C(\Br)c1ccccc1)N(C)C	none
CN1CCN(c2cc(N3CCCCC3)c(F)cc2[N+](=O)[O-])CC1	none
CCOc1cccc(CN2CCN(Cc3ccccc3)CC2)c1O	none
Cc1[nH]c2c(Cl)c(Cl)ccc2c1CCN	none
COc1ccccc1N1CCN(Cc2ccccc2C#N)CC1	MITF primary 55 | MITF inh conf inactive | AS interf ctr inactive
O=C1CCC(=O)N1c1ccc(Cl)c(Cl)c1	none
c1cc2c(cc1CC1CC3CCN1CC3)OCO2 (configuration not stated)	none
CN1CCN(Cc2cccc(F)c2)CC1	none
O=c1c2ccccc2nc(/C=C\c2ccc(F)cc2)n1-c1ccc(Cl)cc1	none
CC(C)/C=C/CN1CCC[C@@H]2CN(C(=O)c3ccncc3)CC[C@H]21	none
COc1ccc(O)c(CN2CCN(Cc3ccccc3)CC2)c1	none
COc1cccc(CCNCc2ccccc2[N+](=O)[O-])c1	none
COc1ccc(CN2CCN(Cc3ccccc3OC)CC2)cc1	MITF primary 77 | MITF inh conf 31 | AlphaScreen DR inactive | AS interf ctr inactive
COc1ccccc1CN1CCN(Cc2ccccc2Cl)CC1	MITF primary 82 | MITF inh conf inactive | AS interf ctr inactive

Assay outcomes (PubChem)
